Our source for the growth values is PubChem BioAssay (NCI).

The structures appear in SMILES notation. The panel holds about 83,000 compounds, 20% with a hit somewhere; the sample as a whole holds those more often.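 Plates (96-well) were seeded with cells, treated with compound at one concentration, and incubated for 48 hours before percent growth was determined.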 Unmarked numbers belong to inactive results. Calls of active or inactive are those of the source. The calls were made as follows: active = growth percent below 10; inactive = the rest.

For one assay, the system named is RPMI-8226 leukemia. Put plainly: NCI-60 one-dose screen, 48 h (100 = growth as untreated, 0 = no growth, -100 = all killed). Conditions: 10 µM unless noted.
In the case of `C=CCc1cc(Cl)cc2c(OC(C)=O)c(C(C)=O)c(-c3ccccc3)nc12`, the growth was 97.4%.
The same measure, in the same setting: the figure for `CCN1C(=O)N[C@H]2[C@@H]3NC(=O)c4ccc(Cl)n4[C@@H]3C[C@]21O` is -21.2% (active); for `CN(C)C1CCC(NC2=CC(=O)C=CC2=O)CC1` (stereo not given) it is 111%.
Turning to `CN1C(=O)[C@H]2c3c1cccc3[C@@]13NC(=O)O[C@H]1[C@H](CCC3(C)C)C2(C)C`, the growth is 97%.
Still for that read-out and setting: then `COc1ccc(/C=C2\CCCC3=C2NC(C)=NC3c2ccc(OC)c(OC)c2)cc1OC` (stereo not given), with -25.8% (active); and `Cc1nn(-c2ccc(Cl)cc2)c(=O)n1CCOc1ccccc1Cl`, with 88.9%; and `Cc1cc2c(c(=O)o1)C(c1ccc(OC(=O)N3CCOCC3)cc1)C(C#N)=C(N)O2` (stereo not given), with 109%.
Same read-out and setting: the figure for `CC[C@H](C)[C@H]1NC(=O)[C@@H](N[C@](C)(O)[C@@H](N)CC(C)C)[C@@H](C)OC(=O)[C@H](Cc2ccc(OC)cc2)N(C)C(=O)[C@@H]2CCCN2C(=O)[C@H](CC(C)C)NC(=O)[C@@H](C)C(=O)[C@H](C(C)C)OC(=O)C[C@@H]1O` is -33% (active).

The next assay deals with OVCAR-8 ovarian. The assay is described as above. The following applies: 10 µM unless noted.
For `N=C(N)c1ccc(-c2ccc(-c3ccc(Cl)cc3)o2)nc1`, the growth is -43.4% (active).
In the case of `NC(=O)c1c(NC(=O)c2ccc(OCC3CCCO3)cc2)sc2c1CCCC2` (stereo not given), the growth is 104%.
With `Cc1cc(-c2ccccc2)c(C)n1Cc1ccc(Cl)cc1`, the growth was 47.2%.
Same read-out and setting: the figure for `Clc1cccc(Cl)c1Cn1c(-c2cncs2)nc2ccccc21` is 87%.
Still for that read-out and setting: the figure for `Cc1ccc(Cn2c(-c3nonc3N)nc3ccccc32)cc1` is 88.3%; for `CC/C(=C(\c1ccc(O)cc1)c1ccc(OCCN(C)CCN(C)C(=O)CCC(=O)c2c(C)[nH]c(/C=C3\N=C(c4ccc[nH]4)C=C3OC)c2C)cc1)c1ccccc1` it is 89.9%; for `NC(N)=NC(N)=Nc1ccccc1-c1ccccc1` it is 113%.
The same measure, in the same setting: then `COc1cc(/C=C/C(=O)c2ccc(NC(=O)CN3CCN(c4cc5c(cc4F)c(=O)c(C(=O)O)cn5C4CC4)CC3)cc2)cc(OC)c1OC`, with 4.74% (active); and `COc1ccc(-c2nc(-c3ccccc3)c(-c3ccccc3)n2C2CC2)cc1OC1CCCCC1`, with 55.4%.
As for `CCOC(=O)[C@H](CSSc1ncnc2cc[nH]c12)NC(=O)[C@@H](C)c1ccc2cc(OC)ccc2c1`, the growth was 20.7%.
The same measure, in the same setting: the figure for `COC(=O)c1ccc2nc(-c3cc4ccccc4n3C)n(CCCCOc3cc4c(cc3OC)C(=O)N3CCC[C@H]3C=N4)c2c1` is 16.5%; for `COc1cc2c(cc1OC)C1(C)N(CC2)C(=O)OC1(C)C` (stereo not given) it is 98.4%.
The same measure, in the same setting: the figure for `CN1CCN(c2ccc3cc(-c4nc5ccccc5[nH]4)c(=O)oc3c2)CC1` is 94.7%; for `Nc1c(C(=O)Nc2cccc(C(F)(F)F)c2)sc2nc3c(cc12)CCCCC3` it is 21.3%; for `COC1=CC(c2ccc[nH]2)=N/C1=C\c1[nH]c(C)c(CCCn2cc(CCCCCCCCC[C@@H]3Cc4cc(O)ccc4C4CC[C@]5(C)[C@@H](O)CC[C@H]5C43)nn2)c1C` (stereo not given in full) it is 70.4%.
As to `O=C(CN1CCN(c2cc3c(cc2F)c(=O)c(C(=O)O)cn3C2CC2)CC1)Nc1ccc(C(=O)/C=C/c2ccccc2)cc1`, the growth is 6.3% (active).
Same read-out and setting: the figure for `Cc1cc(Cl)ccc1OC(C)C(=O)Nc1nnc(C2CC2)s1` (stereo not given) is 111%; for `COc1ccc(/C(=N/O)c2cc(F)c(F)c(OC)c2F)cc1O` it is 17.7%; for `COc1ccc(C(=O)c2cc(OC)c(OC)c(OC)c2)cc1/C=C/C(=O)c1ccc2c(c1)OCO2` it is 19.4%.
On the same count and under the same terms, the figure for `CSc1ccccc1C#C/C=C\C#Cc1ccccc1N1CCCCC1=O` is 103%; for `CCCCCCC[C@@H](O)CC(=O)N[C@H](CCCCN)C(=O)N[C@H](Cc1c[nH]c2ccccc12)C(=O)NC(CCCCN)C(=O)N[C@H](CC(C)C)C(=O)N[C@H](Cc1ccccc1)C(=O)N[C@H](CCCCN)C(=O)N[C@H](CCCCN)C(=O)N[C@H](CC(C)C)C(=O)N1CCCC1C(=O)N[C@H](CCCCN)C(=O)N[C@H](Cc1ccccc1)C(=O)N[C@H](CC(C)C)C(=O)N[C@H](Cc1c[nH]cn1)C(=O)N[C@H](CC(C)C)C(=O)N[C@H](C)C(=O)N[C@H](CCCCN)C(=O)N[C@H](CCCCN)C(=O)N[C@H](Cc1ccccc1)C(=O)O` (stereo not given in full) it is -11.1% (active).
Still for that read-out and setting: the figure for `Cc1ccc2c(c1)ncn2-c1ncnc2c1CC(C)c1ccccc1N2C` (stereo not given) is 8.64% (active).
